From PubChem BioAssay
Compounds with a hit are over-represented: about 1.8% of the library has one in this group of screens.
AI-2 QS modul = Vibrio harveyi AI-2 quorum sensing modulation. activity change, % at 7.5 µM. AID 2094. 0.4% of 300,000 active. Vibrio harveyi JMH597 AI-2 luminescence/OD600 ratio, 9 h; hits give low values; strain lacks LuxN and CqsS sensors; 0 = neutral-control median; in the data active = activity change below about -75%, passing the limit was not always enough; inconclusive = no clear call, values can overlap the other calls;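 also: luminescence divided by OD600 gain over 9 h not by final OD600 alone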
ARNT-TACC3 inh = disruptors of human ARNT/TACC3 interaction. AlphaScreen His-ARNT PAS-B/GST-TACC3 binding, luminescence; TACC3 fragment carries E629A point mutation. inhibition, % at 9.99 µM. 0.66% of 390,000 active;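 active = mean inhibition of replicates at least 50% and at least half of replicates each reaching 50%; inconclusive = half or more replicates reach 50% but mean below 50%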;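 also: 0% = complete ARNT plus TACC3 wells and 100% = ARNT alone without TACC3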
Mot1-301 SUMO = inhibitors of SUMOylation pathway: yeast Mot1-301 growth rescue; S. cerevisiae Mot1-301 growth rescue, ATP luminescence, 38.5C; percent above DMSO median, 100 means doubled; growth rescue, % at 18.8 µM; 1% of 320,000 active; AID 2716;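 active = every valid replicate shows activation above 250% relative to neutral control wells; inactive = the rest, any valid replicate at or below 250%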;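 also: OY570 slx delta 5 strain wells were the positive control but not used for scaling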
A1 inh = inhibitors of the anti-apoptotic protein A1, read as caspase activation; MEF A1-2A-BIM cells, Caspase-Glo 3/7 luminescence, 3 h; percent of clofoctol response, vehicle zero; caspase activation, % (no concentration beside the values); 0.066% of 330,000 active;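 active = over half of replicate activation scores above 10%, or exactly half above 10 with the replicate mean above 10; inconclusive = replicate mean below 10 yet half the replicates above 10; inactive = over half of replicates below 10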
aDG glyco up = alpha-DG glycosylation activation. Pro5-aDG cells, alpha-DG glycosylation AlphaScreen (IIH6); 0% Pro5, 100% B10-LARGE cell signal. AID 624168. activation, % at 10 µM. 0.22% of 360,000 active;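 active = activation of at least 8% versus controls, or a plate z-score of at least 8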;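 also: Pro5 are CHO cells carrying HIG-tagged alpha-DG that lacks glycosylation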
Mot1 SUMO dose = yeast SUMO pathway inhibition in dose response; growth activity, percent, % at 42 µM; shares compounds with Mot1-301 SUMO; 2,300 tested, under 10 active; AID 493004; S. cerevisiae Mot1-301 galactose growth, ATP luminescence, 24 h; -100 = growth of slx-deleted rescue strain;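 active = Signal drops as the depositor expects, and the fitted half-maximal dose is no more than ten times the top valid tested dose; inconclusive = Poor fit, or a flat curve whose signal drops by 30% to 70%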;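 also: more negative values mean stronger growth rescue toward the control strain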
The depositor's hits bear a star; ? = inconclusive; / = no result shown; + = active, no number; ! = not active in a repeat; [ ] = another dose, or the depositor's remark.

SMILES	AI-2 QS modul	ARNT-TACC3 inh	Mot1-301 SUMO	A1 inh	aDG glyco up	Mot1 SUMO dose
Cc1cccc(NC(=S)NCc2ccco2)c1C	-8	-15	619*	3	0	0
CC1CCCC(C)N1CCCNC(=O)c1csc2c1CCCCC2 (stereo not given)	19	-1	459*	0	-1	1
CCn1c(SCC(N)=O)nnc1-c1cc2c(C)nn(-c3ccccc3)c2s1	47	9	+	-1	0	0
COc1cc(/C=N/n2c(C3CCCCC3)n[nH]c2=S)cc(OC)c1O	19	-6	400*	-1	0	1
O=C(CC(c1ccccc1)c1ccccc1)NCCOCc1ccccc1	20	-6	403*	1	0	0
O=S(=O)(c1ccc(Oc2ncnc3scc(-c4ccccc4)c23)cc1)N1CCOCC1	3	-1	7	0	0	/
O=C(N/N=C\c1cn(-c2ccccc2)nc1-c1ccccc1)c1ccc(Br)o1	3	1	+	-2	1	-1
CCOC(=O)/C=C/C(=O)OCC(=O)Nc1ccc(Cl)cc1Cl	19	-6	257	2	0	/
CSc1ccccc1-c1nc(-c2ccncc2)no1	13	-3	718*	-4	0	0
CON(c1nc(Cl)nc(N(C)C)n1)S(=O)(=O)c1ccccc1Cl	5	0	-10	0	0	/
COc1ccc(C2CC(c3ccc(OC)cc3OC(C)=O)=NN2C(=O)c2ccccc2)cc1 (stereo not given)	-5	-2	21	1	0	/
Cc1ccc(N(CC(=O)NC2CCCC2)C(=O)CCC(=O)Nc2ccccn2)cc1C	/	1	439*	0	0	0
COc1ccc(CNC(=O)c2cc(=O)c3ccc(C)c(C)c3o2)cc1	8	-11	-17	-1	0	/
O=S(=O)(Nc1cccc2cccnc12)c1ccccc1	-1	21	210	-1	0	/
CCN(CC)S(=O)(=O)c1ccc(C2=NOC3(C2)N(C)c2ccccc2C3(C)C)cc1 (stereo not given)	-2	/	-12	1	1	/
Cc1ccc2nc(NC(=O)CN(C)S(=O)(=O)c3ccc(Br)s3)sc2c1	55	1	24	0	0	/
O=C(COC(=O)c1ccc2c(=O)n3c(nc2c1)CCC3)Nc1ccccc1F	11	-10	32	0	0	/
CCOC(=O)N1CCN(C(=O)CNC(=O)c2nn(-c3ccc(OC)c(OC)c3)c(=O)c3ccccc23)CC1	7	-5	497*	0	0	1
S=c1[nH]nc(-c2ccco2)n1/N=C/c1cccc(Cl)c1	0	-12	-14	0	0	/
CC(C)NC(=O)Nc1ccc2c(c1)CC(=O)N([C@H](C)CO)C[C@H](C)[C@@H](CN(C)Cc1ccncc1)O2	/	1	/	/	/	/
CCOC(=O)c1c(C)[nH]c(C(=O)CSc2nnc(C3CC3)n2N)c1C	9	-3	/	-1	0	/
CCOc1ncccc1C(=O)OCC(=O)N(CC)c1ccccc1	8	-19	439*	0	0	0
COC(=O)CSc1ncnc2c1sc1nc(N3CCOCC3)c3c(c12)CCCC3	13	2	/	-1	0	/
O=C(Cn1c2[n+](c3ccc(C(F)(F)F)cc31)CCCCC2)Nc1ccc(Br)cc1	46	-3	-12	-1	0	/
COc1ccc(N=C2SC(C(N)=O)CC(=O)N2CCc2ccc(OC)c(OC)c2)cc1 (stereo not given)	11	-8	233	1	0	/
SMILES	AI-2 QS modul	ARNT-TACC3 inh	Mot1-301 SUMO	A1 inh	aDG glyco up	Mot1 SUMO dose
c1ccc(CN2CCOCC2)nc1	/	6	/	/	0	/
CS(=O)(=O)N(CC(=O)N1CCCC1)c1cccc(Cl)c1Cl	17	0	530*	0	0	0
CCOc1ccc(NC(=O)CC2C(=O)N(c3ccccc3)C(=S)N2Cc2ccccn2)cc1 (stereo not given)	3	12	+	0	0	0
CC1(C)NC(=O)N(CCCOc2ccccc2Br)C1=O	-6	/	+	/	0	0
O=c1nc2ccc(Cl)cn2c2ccc(S(=O)(=O)N3CCOCC3)cc12	21	0	577*	0	0	0
O=C(O)CC(NC(=O)c1ccc2c(c1)OCO2)c1cccc([N+](=O)[O-])c1 (stereo not given)	27	3	+	1	0	0
O=C(Nc1ccc2c(c1)OCO2)c1cnn2c(C(F)(F)F)cc(-c3ccco3)nc12	/	-3	-3	1	0	/
CCCn1c(SCC(=O)Nc2ccc(Cl)cc2)n[nH]c1=O	-3	-12	92	1	0	/
CCOc1ccccc1N(CC(=O)Nc1ccccc1C(=O)N1CCCC1)S(C)(=O)=O	31	/	586*	0	0	1
COc1ccc(NC(=O)Cn2nnc(C(=O)Nc3ccc(F)c(Cl)c3)c2N)cc1	20	-6	477*	0	-1	0
Cc1cccc(NC(=O)CSCC(=O)N2CCCc3ccccc32)c1	8	-6	503*	1	0	0
O=C(Cc1ccccc1)N/N=C/c1ccc([N+](=O)[O-])s1	1	2	-8	-1	3	/
Cc1ccc(N=C2N=C(N)c3ccccc32)cc1C	25	-10	3	1	1	/
CC(C)NC(=O)COc1ccc(S(=O)(=O)N(C)Cc2ccccc2)cc1	-8	-6	363*	-1	0	-1
CC(=O)c1ccc2c(c1)N(CCCN1CCC(CCO)CC1)c1ccccc1S2	/	1	14	1	1	/
COc1ccc(/C=N/NC(=O)c2nnn(-c3nonc3N)c2-c2cccs2)cc1OC	27	11	399*	1	0	-1
COc1ccc(N=C2SC(C(=O)O)CC(=O)N2Cc2ccc(OC)c(OC)c2)cc1 (stereo not given)	14	-3	529*	1	0	1
CCOC(=O)/C(C#N)=C\c1ccc(CC)s1	26	-2	+	-5	0	0
CCN1C(=O)N(c2ccc(Cl)cc2)C(C)=CC1(C)C	14	-14	837*	0	0	0
O=C(CCCn1cnc([N+](=O)[O-])n1)Nc1cccc2ccccc12	37	3	408*	0	0	-1
